Screen size: about 300,000 compounds; about 5,200 (1.7%) were called active.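 How the source made its calls: active means mean replicate activation of at least 50% with a set share of replicates each reaching 50%; inconclusive means only one of those two conditions met; inactive means mean below 50% and too few replicates reaching it.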 Shown is part of a subset that was picked to be rich in actives.
Experiment: HSF-1 response element luciferase induction – NIH3T3-HGL cells, MG132 stress, luminescence, single point, primary screen (AID 504408);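 further: 0% = median of the neutral control wells and 100% = twice that signal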
Conditions: NIH3T3-HGL HSF-1 luciferase reporter, MG132, 8 h; at 9 µM; stronger effect = higher value; 100% = twice DMSO control signal

| SMILES | activation |
| --- | --- |
| O=C(C(Cl)Cl)N1CCN(c2ccccn2)CC1 | 3.47% (inactive) |
| O=C(NCCCN1CCCC1=O)c1ccc(S(=O)(=O)Nc2ccccc2)cc1 | 16.8% (inactive) |
| CC(C)(C)c1ccc(C(=O)NCc2ccco2)cc1 | -17.1% (inactive) |
| O=C(N/N=C/c1ccc([N+](=O)[O-])o1)c1cn(-c2ccccc2)nc1-c1ccc(F)cc1 | 3.06% (inactive) |
| CCOC(=O)c1c(Cc2ccc(Cl)cc2)c[nH]c1C | 87.7% (active) |
| O=C(NCCN1CCOCC1)c1ccc2c(c1)N(Cc1ccc(Cl)cc1)CCS2 | 16.5% (inactive) |
| O=C(NCc1ccccn1)Nc1ccc(Cl)cc1 | -2.45% (inactive) |
| CCCNC(=O)c1onc(CSc2ccc(F)cc2)c1C(=O)NC(C)C | -0.0105% (inactive) |
| CC(Oc1ccc(Br)cc1)C(=O)NCC(c1ccco1)N1CCCCC1 (stereo unspecified) | 12.7% (inactive) |
| O=C(Nc1ccc(F)c([N+](=O)[O-])c1)C1CCCO1 (stereo unspecified) | 9.04% (inactive) |
| O=C(c1ccc(Cl)s1)N(Cc1nnc(-c2ccccc2Cl)o1)C1CC1 | 19.5% (inactive) |
| Cc1ccc(C(=O)C(C)OC(=O)Cc2n[nH]c(=O)c3ccccc23)cc1C (stereo unspecified) | -0.0365% (inactive) |
| Fc1ccc(CSc2nnc(-c3cc4c(s3)-c3ccccc3CC4)o2)cc1 | 21.9% (inactive) |
| CCCn1c(C)cc(/C=C(\C#N)C(=O)OCC(=O)N(C)c2c(N)n(Cc3ccccc3)c(=O)[nH]c2=O)c1C | -4.32% (inactive) |
| O=C(NC1CCCCC1)c1ccc(-c2ccc(Cl)cc2)o1 | 67.1% (active) |
| CC(NC(=O)c1cc(-c2ccccc2)on1)c1ccccc1 (stereo unspecified) | 25.2% (inactive) |
| CC1CN(C(=O)c2cc(COc3c(F)cccc3F)on2)CCN1C (stereo unspecified) | 52.1% (active) |
| COc1ccc(/C=C(\C#N)c2c[nH]c3ccccc23)cc1 | 69.3% (active) |
| CCCCOc1ccc(-c2ncc(C(=O)OCC)c(N)n2)cc1 | 23.3% (inactive) |
| O=C(NCCc1ccco1)C(=O)NCCC1CCCCN1S(=O)(=O)c1ccccc1 (stereo unspecified) | 3.12% (inactive) |
| O=C(O)CC1=C(Nc2ccccc2)C(=O)N(c2ccccc2)C1c1ccc(Cl)cc1 (stereo unspecified) | 65.5% (active) |
| S=c1[nH]c(-c2cccs2)cn1-c1ccccc1 | 33.3% (inactive) |
| Cn1c2ccccc2c(=O)c2c(=O)n(Cc3ccco3)c(COc3ccccc3)nc21 | 17.1% (inactive) |
| Cc1n[nH]c(=O)c2c(NC(=O)COC(=O)c3ncc(Cl)c(Cl)c3Cl)oc(C)c12 | -1.88% (inactive) |
| CC(C)c1ccc(S(=O)(=O)N2CCN(C(=O)CN3C(=O)NC(C)(c4ccccc4)C3=O)CC2)cc1 (stereo unspecified) | -9.21% (inactive) |
| CC(C)Oc1ccc(S(=O)(=O)N2CCOCC2)cc1NC(=O)C1CSC2(C)CCC(=O)N12 (stereo unspecified) | 0.413% (inactive) |

Reference: PubChem BioAssay AID504408 (Broad Institute, 2011)
